CYP2C9 activ = CYP2C9 (human) activation. 96,000 compounds, 1.4% hits. recombinant CYP2C9, luciferin-H conversion, luminescence; stronger effect = higher value; factor 1 = untreated enzyme, 0 = blocked. P11712. activation factor at 5 µM. AID 1024;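 active = activation factor of 2 or more for CYP2C9 at a 5 µM dose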;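 also: 0 = sulfaphenazole-blocked wells and 1 = vehicle-only wells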
CYP2C19 inhib = blocks human cytochrome P450 2C19 | P33261 | CYP2C19 Supersomes, luciferin-H EGE luminescence, 30 min | inhibition, % at 5 µM | 96,000 compounds, 21% hits;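 active = CYP2C19 inhibition above a set limit at 5 µM in the primary screen, cut at about 50% in these data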;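 also: plate controls were negative control wells for no effect and 2.5 mM tranylcypromine positive control for full effect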
Pyk2 oligo antag = antagonists of human Pyk2 oligomerization | Q14289 | Q293 cells, Pyk2 FERM NanoBiT luminescence; stronger effect = lower value | z-score (the deposit names both 25 µM and 10 µM) | 99,000 compounds, 0.83% hits | AID 1347419;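 active = Z-score of -3 or lower, scaled per plate to the spread of control and sample wells; inactive = z-score above -3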;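 also: negative z-score means lost luminescence so less FERM oligomerization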
Target sequence (Q14289 whole entry, looked up): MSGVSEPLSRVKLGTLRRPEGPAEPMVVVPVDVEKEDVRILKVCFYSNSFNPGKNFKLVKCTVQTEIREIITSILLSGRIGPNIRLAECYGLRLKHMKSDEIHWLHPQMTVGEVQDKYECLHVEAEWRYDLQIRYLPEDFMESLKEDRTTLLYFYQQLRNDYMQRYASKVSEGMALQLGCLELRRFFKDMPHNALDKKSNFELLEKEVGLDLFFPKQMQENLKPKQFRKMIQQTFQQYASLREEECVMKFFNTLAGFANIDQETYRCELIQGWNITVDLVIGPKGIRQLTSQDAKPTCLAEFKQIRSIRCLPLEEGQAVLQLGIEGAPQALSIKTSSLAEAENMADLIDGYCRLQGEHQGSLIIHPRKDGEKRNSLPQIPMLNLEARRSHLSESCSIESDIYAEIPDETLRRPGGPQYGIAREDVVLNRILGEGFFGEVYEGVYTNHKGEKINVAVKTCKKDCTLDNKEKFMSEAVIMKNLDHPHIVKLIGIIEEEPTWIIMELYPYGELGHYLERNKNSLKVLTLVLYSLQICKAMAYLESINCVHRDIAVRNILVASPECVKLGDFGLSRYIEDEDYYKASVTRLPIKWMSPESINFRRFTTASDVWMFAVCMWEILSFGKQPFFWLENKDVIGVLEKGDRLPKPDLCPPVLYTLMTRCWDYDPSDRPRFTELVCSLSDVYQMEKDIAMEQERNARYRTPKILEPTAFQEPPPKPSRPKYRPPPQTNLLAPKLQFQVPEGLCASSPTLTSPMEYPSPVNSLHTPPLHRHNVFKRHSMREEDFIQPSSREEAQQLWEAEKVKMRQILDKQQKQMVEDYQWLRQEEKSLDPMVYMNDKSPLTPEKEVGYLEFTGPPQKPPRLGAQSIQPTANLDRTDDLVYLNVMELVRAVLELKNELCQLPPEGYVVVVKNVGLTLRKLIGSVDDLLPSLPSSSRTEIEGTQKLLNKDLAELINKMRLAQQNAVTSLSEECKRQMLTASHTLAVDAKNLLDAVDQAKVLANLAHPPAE
CYP2C19 act = increases human CYP2C19 enzyme activity; P33261; recombinant CYP2C19, luciferin-H EGE luminescence; stronger effect = higher value; 0 = fully inhibited enzyme, 1 = untreated enzyme; activation factor at 5 µM; 96,000 tested, under 10 active; AID 1025;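 active = activation factor of at least 2 at 5 µM in the primary screen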;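 also: 0 = wells with 2.5 mM tranylcypromine and 1 = vehicle-only wells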
CYP2C9 inh = inhibitors of human CYP2C9; P11712; CYP2C9 Supersomes, luciferin-H conversion, luminescence; inhibition, % at 5 µM; 96,000 compounds, 20% hits; AID 777;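 active = blocking of liver enzyme CYP2C9 beyond about 50% at 5 µM, limit read from the data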
Active calls of the source: *; . = no result shown. Sampled rows, rich in hits. Any-hit rate of the full collection: about 28%.

SMILES	CYP2C9 activ	CYP2C19 inhib	Pyk2 oligo antag	CYP2C19 act	CYP2C9 inh
CCOC(=O)c1cnc(-n2cc(C)cn2)nc1Nc1ccccc1OC	0.9	-2.1	-0.99	1	6.7
CC(C)CNC(=O)c1cccc(NC(=O)C2CCCO2)c1 (stereo not drawn)	0.9	2.2	-0.29	1	14.1
O=C1Nc2ccc(S(=O)(=O)N3CCCC3)c3cccc1c23	0.6	83.2*	-0.8	0.2	41.4
CC(/C=C/c1ccc(O)cc1)=N/O	.	.	-0.33	.	.
COc1ccc(/C=N/Nc2snc(SC)c2C#N)cc1OC	0.4	62.1*	-1.01	0.4	60.9*
O=C(Cn1cnc2c(cnn2-c2ccccc2)c1=O)c1ccc(Cl)cc1	0.9	-12.1	.	1.1	6.4
CC1CCCN(C(c2cccs2)c2nnnn2Cc2ccccc2)C1 (stereo not drawn)	0.7	85.8*	-1.47	0.1	26.9
Cc1ccc(S(=O)(=O)n2nc(-c3cccnc3)nc2N)cc1	1	7.0	-0.57	0.9	4.9
CCC1(C)Cc2c(sc3c2c(=O)n(C)c2nnc(SCCc4ccccc4)n32)CO1 (stereo not drawn)	1.1	-5.2	-0.2	1.1	-6.1
COCCCNC(c1ccccc1)c1ccncc1 (stereo not drawn)	0.4	86.2*	-0.45	0.1	64.6*
Cc1cc(C)c(OCC(=O)Nc2cccc(NC(=O)c3ccco3)c2)c(Br)c1	0.3	95.9*	-2.5	0	74.5*
COc1cc(C)ccc1OCCCOc1ccccc1Cl	0.9	36.2	-1.4	0.6	5.7
N#Cc1c(C(F)(F)F)cc(C2CC2)[nH]c1=O	1.1	-1.2	.	1	-14.0
O=C(NC1CCCCCC1)C1CCCN(S(=O)(=O)c2cnc[nH]2)C1 (stereo not drawn)	0.5	83.3*	.	0.2	45.2
O=C(CCn1c(=O)c2ccccc2n(CC(=O)NC2CCCC2)c1=O)NCCc1ccc(Cl)cc1	0.3	54.7*	-0.2	0.5	69.0*
COc1ccc(NC2C=CS(=O)(=O)C2)c(OC)c1 (stereo not drawn)	1.2	-14.5	-0.33	1.1	-16.9
Cc1ccc(-c2cc(C(F)F)nc(NCC3CCCO3)n2)cc1 (stereo not drawn)	.	.	-0.94	.	.
Nc1nc(NCc2ccccc2)nc(Nc2ccc(F)cc2)c1[N+](=O)[O-]	1	-10.8	2.02	1.1	2.4
COc1cc(OC)cc(-c2nnc(SCc3c(F)cccc3Cl)o2)c1	0.4	47.1	-1	0.5	63.3*
CCn1c(C(=O)NCCCN2CCc3ccccc3C2)cc2sccc21	0.9	64.4*	-0.18	0.4	6.6
CCNC(=O)/C=C1\NC(C)(C)Cc2c1ccc1ccccc21	0.1	83.4*	0.02	0.2	90.3*
Nc1nc2c(s1)CCc1c-2cnn1-c1ccccc1	0.7	52.8*	-2.28	0.5	28.7
O=C(COc1ncnc2ccccc12)NCc1ccc2c(c1)OCO2	0.9	-2.2	1.22	1	5.9
O=S(=O)(NC1CCCCCC1)c1cccc2cccnc12	0.7	46.6	-1.11	0.5	31.5
COc1ccc2[nH]c(C(=O)O)c(NS(=O)(=O)c3ccc(OC)c(OC)c3)c2c1	0.2	35.9	0.41	0.6	75.9*
SMILES	CYP2C9 activ	CYP2C19 inhib	Pyk2 oligo antag	CYP2C19 act	CYP2C9 inh
CSc1ncc(Cl)c(C(=O)Nc2ccc(S(=O)(=O)N3CCOCC3)cc2)n1	0.9	-1.0	0.35	1	5.5
Cc1c(C(=O)Nc2ccncc2)sc2nc(-c3ccccc3)cn12	0.2	47.0	.	0.5	79.2*
Cc1ccc(C)c(-c2cc(C(=O)Nc3nccs3)c3ccccc3n2)c1	0.5	11.9	-1.74	0.9	49.1
CCN(CCO)C(=O)CC(c1ccccc1)c1cc(Br)ccc1O (stereo not drawn)	.	.	-1.08	.	.
N/C(COc1ccc(Cl)cc1Cl)=N\NS(=O)(=O)c1ccccc1	0.7	28.9	1.1	0.7	31.8
COc1cccc(N2CCN(C(=O)c3cccnc3)CC2)c1	0.9	70.9*	-0.55	0.3	12.4
CC1(C)Cc2ccccc2-c2n[nH]c(=S)n21	0.5	25.7	2.28	0.7	52.7*
CCN(CC)CCNC(=O)Cn1c(C)cc2ccccc2c1=O	1.1	-8.3	1.4	1.1	-14.2
Cc1nnsc1C(=O)NC1CCCCC1	1	-3.5	1.54	1	0.1

Bioassay records from PubChem.
